In PubChem BioAssay (NCATS):
Results filed as inconclusive are left out. Where a call stands in place of a potency, no number is given. Calls of active or inactive are those of the source. Calls come from the whole dose curve; as a rule, active = well fitted curve in the direction sought with a large enough effect; inconclusive = small, poorly fitted or top-dose-only effect, or another doubt; inactive = no such curve, though single readings can be large; an effect the other way counts as inactive or inconclusive.

Assay: S16 Schwann cell viability assay (CellTiter-Glo assay) (AID 624031);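 note: cellular ATP luminescence as a viability measure; nearly all actives have a fitted effect of over 70% in size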
Conditions: S16 rat Schwann cells viability, 24 h; series mostly up to 57.5 µM
Outline: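 Luminescent ATP read-out (CellTiter-Glo) after 24 h compound exposure of native S16 rat Schwann cells at 37 °C. Signals were normalized between cell-free wells and DMSO-treated cells, set as 0% activity.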

Structure (SMILES) | Potency
CC(C)(S)[C@@H](N)C(=O)O | inactive
O=C(O)c1cn(-c2ccc(F)cc2)c2cc(N3CCNCC3)c(F)cc2c1=O | inactive
CC(C)c1ccc2oc3nc(N)c(C(=O)O)cc3c(=O)c2c1 | inactive
N=C(N=C(N)N)N1CCOCC1 | inactive
C[C@H](Cn1cnc2c(N)ncnc21)OCP(=O)(O)O | inactive
O=c1oc2cc(O)ccc2s1 | inactive
CC1=C(C)C(=O)C(C(CCCCCC(=O)O)c2ccccc2)=C(C)C1=O (stereo not given) | inactive
O=C(OC1C[C@H]2CC[C@@H](C1)[N+]21CCCC1)C(O)(c1ccccc1)c1ccccc1 (stereo not given in full) | inactive
Nc1cc(C(Cl)=C(Cl)Cl)c(S(N)(=O)=O)cc1S(N)(=O)=O | inactive
COc1ccc(C2(C#N)CCC(C(=O)O)CC2)cc1OC1CCCC1 (stereo not given) | inactive
CCC[C@@H]1C[C@@H](C(=O)N[C@@H]([C@H]2O[C@H](SC)[C@H](O)[C@@H](O)[C@H]2O)[C@@H](C)O)N(C)C1 | inactive
N=C(N)c1ccc2cc(OC(=O)c3ccc(N=C(N)N)cc3)ccc2c1 | inactive
CCN(CCO)CCCC(C)Nc1ccnc2cc(Cl)ccc12 (stereo not given) | inactive
Cc1c(OCC(F)(F)F)ccnc1CS(=O)c1nc2ccccc2[nH]1 (stereo not given) | inactive
CCOc1cc(CC(=O)N[C@@H](CC(C)C)c2ccccc2N2CCCCC2)ccc1C(=O)O | inactive
CN(C)C(=O)COC(=O)Cc1ccc(OC(=O)c2ccc(N=C(N)N)cc2)cc1 | inactive
CCCCCCCCOc1ccccc1C(=O)Nc1ccc(C(=O)OCC[N+](C)(CC)CC)cc1 | inactive
Cc1ncc([N+](=O)[O-])n1CC(C)O (stereo not given) | inactive
C[Se]CCC(N)C(=O)O (stereo not given) | inactive
CCOC(=O)c1c(C)n(C)c2ccc(O)cc12 | inactive
CC[C@]1(O)C[C@H]2CN(CCc3c([nH]c4ccccc34)[C@@](C(=O)OC)(c3cc4c(cc3OC)N(C=O)[C@H]3[C@@](O)(C(=O)OC)[C@H](OC(C)=O)[C@]5(CC)C=CCN6CC[C@]43[C@@H]65)C2)C1 | inactive
O=C(NC(Cc1cc(=O)[nH]c2ccccc12)C(=O)O)c1ccc(Cl)cc1 (stereo not given) | inactive
C[C@]12CCC(=O)C=C1CC[C@@H]1[C@H]2[C@@H](O)C[C@@]2(C)[C@H]1CC[C@]2(O)C(=O)CO | inactive
CNC[C@@H](O)[C@@H](O)[C@H](O)[C@H](O)CO | inactive
O=P(O)(O)C(O)(Cn1ccnc1)P(=O)(O)O | inactive
CCCCN(CCCC)CCC(O)c1cc2c(Cl)cc(Cl)cc2c2cc(C(F)(F)F)ccc12 (stereo not given) | inactive
Cc1c(C(=O)NN2CCCCC2)nn(-c2ccc(Cl)cc2Cl)c1-c1ccc(Cl)cc1 | inactive
Cc1cc2cc3c(C)cc(=O)oc3c(C)c2o1 | inactive
CCCCCCCCCCCCCCCCCCCCCCO | inactive
CN1C(C(=O)Nc2ccccn2)=C(O)c2sccc2S1(=O)=O | inactive

Assay: S16 Schwann cell PMP22 intronic element firefly luciferase assay (AID 624032); note: nearly all actives have a fitted effect of over 30% in size; note: potency is the fitted concentration of half-maximal effect
Conditions: S16 rat Schwann cells, PMP22 element FLuc, 24 h; series mostly up to 57.5 µM
Outline: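 Luciferase reporter of PMP22 intronic-element expression in stably transfected S16 rat Schwann cells, read by ONE-Glo luminescence after 24 h compound exposure at 37 C. Activity scaled between DMSO (0%) and positive-control PTC124; concentration-effect curves quality-classified.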

Structure (SMILES) | Potency
Cc1cc(=O)c2c(O)c3c(O)cc(=O)c4c3c3c(cc(O)c1c23)C(C)(C)C=4O | inactive
CC(C)(S)[C@@H](N)C(=O)O | inactive
O=C(O)c1cn(-c2ccc(F)cc2)c2cc(N3CCNCC3)c(F)cc2c1=O | inactive
N=C(N=C(N)N)N1CCOCC1 | inactive
C[C@H](Cn1cnc2c(N)ncnc21)OCP(=O)(O)O | inactive
O=c1oc2cc(O)ccc2s1 | inactive
CC1=C(C)C(=O)C(C(CCCCCC(=O)O)c2ccccc2)=C(C)C1=O (stereo not given) | inactive
O=C(OC1C[C@H]2CC[C@@H](C1)[N+]21CCCC1)C(O)(c1ccccc1)c1ccccc1 (stereo not given in full) | inactive
Nc1cc(C(Cl)=C(Cl)Cl)c(S(N)(=O)=O)cc1S(N)(=O)=O | inactive
COc1ccc(C2(C#N)CCC(C(=O)O)CC2)cc1OC1CCCC1 (stereo not given) | inactive
CCC[C@@H]1C[C@@H](C(=O)N[C@@H]([C@H]2O[C@H](SC)[C@H](O)[C@@H](O)[C@H]2O)[C@@H](C)O)N(C)C1 | inactive
N=C(N)c1ccc2cc(OC(=O)c3ccc(N=C(N)N)cc3)ccc2c1 | inactive
CCN(CCO)CCCC(C)Nc1ccnc2cc(Cl)ccc12 (stereo not given) | inactive
CN(c1nccc(=O)[nH]1)C1CCN(c2nc3ccccc3n2Cc2ccc(F)cc2)CC1 | inactive
CCOc1cc(CC(=O)N[C@@H](CC(C)C)c2ccccc2N2CCCCC2)ccc1C(=O)O | inactive
CN(C)C(=O)COC(=O)Cc1ccc(OC(=O)c2ccc(N=C(N)N)cc2)cc1 | inactive
CCCCCCCCOc1ccccc1C(=O)Nc1ccc(C(=O)OCC[N+](C)(CC)CC)cc1 | inactive
Cc1ncc([N+](=O)[O-])n1CC(C)O (stereo not given) | inactive
C[Se]CCC(N)C(=O)O (stereo not given) | inactive
CCOC(=O)c1c(C)n(C)c2ccc(O)cc12 | inactive
CC[C@]1(O)C[C@H]2CN(CCc3c([nH]c4ccccc34)[C@@](C(=O)OC)(c3cc4c(cc3OC)N(C=O)[C@H]3[C@@](O)(C(=O)OC)[C@H](OC(C)=O)[C@]5(CC)C=CCN6CC[C@]43[C@@H]65)C2)C1 | 0.0907 µM (active)
O=C(NC(Cc1cc(=O)[nH]c2ccccc12)C(=O)O)c1ccc(Cl)cc1 (stereo not given) | inactive
C[C@]12CCC(=O)C=C1CC[C@@H]1[C@H]2[C@@H](O)C[C@@]2(C)[C@H]1CC[C@]2(O)C(=O)CO | inactive
CNC[C@@H](O)[C@@H](O)[C@H](O)[C@H](O)CO | inactive
O=P(O)(O)C(O)(Cn1ccnc1)P(=O)(O)O | inactive
O=C(NCC1CCCCN1)c1cc(OCC(F)(F)F)ccc1OCC(F)(F)F (stereo not given) | inactive
Cc1c(C(=O)NN2CCCCC2)nn(-c2ccc(Cl)cc2Cl)c1-c1ccc(Cl)cc1 | 18.1 µM (active)
Cc1cc2cc3c(C)cc(=O)oc3c(C)c2o1 | inactive
CCCCCCCCCCCCCCCCCCCCCCO | inactive
CN1C(C(=O)Nc2ccccn2)=C(O)c2sccc2S1(=O)=O | inactive
